Here are results for eight molecules from PubChem BioAssay (NCI).

Some test systems named below: NCI-H23 lung; NCI-H226 lung; NCI-H322M lung; HOP-62 NSCLC; NCI-H460 lung; HOP-92 NSCLC; NCI-H522 lung; A549/ATCC NSCLC; 786-0 renal; COLO 205 colon; DU-145 prostate; K-562 leukemia; MALME-3M melanoma; MDA-MB-231 breast; RXF 393 renal; SF-268 CNS; SF-295 CNS; SF-539 CNS; UACC-257 melanoma; M14 melanoma.
Holding throughout (assay): NCI-60 one-dose screen, 48 h (100 = growth as untreated, 0 = no growth, -100 = all killed)
Holding throughout (conditions): 10 µM unless noted

Compounds without any hit were thinned out: in the full panel of roughly 83,000, 20% have a hit.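 Each cell line was grown in a 96-well plate and treated with one concentration of compound for 48 hours. Values below 10 were considered active.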 A number with no mark means an inactive call. Active and inactive are the calls of the source.

In the case of `O=C(Nc1ccc(N2CCOCC2)cc1)Nc1ccc2c(ccn2C(=O)c2cccc(F)c2)c1`, the growth in the experiment on NCI-H23 lung was 66.7%; with NCI-H226 lung, 41.4%; in the experiment on NCI-H322M lung it was 92.5%; with HOP-62 NSCLC it was 31.1%; in the experiment with NCI-H460 lung, 38.8%; with HOP-92 NSCLC, 31.4%. Also, the growth was 73.7% in the experiment with NCI-H522 lung; 59.5% with A549/ATCC NSCLC; 28.4% in the experiment with 786-0 renal; 82.1% in the experiment on COLO 205 colon; 60.2% in the experiment with DU-145 prostate; 77.3% in the experiment on K-562 leukemia. In addition, the growth with MALME-3M melanoma was 49.4%; with MDA-MB-231 breast it was 60.1%; in the experiment on RXF 393 renal, -0.178% (active); with SF-268 CNS, 65.2%; in the experiment with SF-295 CNS, 32.5%; in the experiment with SF-539 CNS, 28.3%. Besides, the growth in the experiment on UACC-257 melanoma was 61.2%; with M14 melanoma, 51.3%.
`Cc1ncn(-c2ccc(/C=N/Nc3ccnc4cc(Cl)ccc34)cc2)c1C`: the growth was 54.1% with NCI-H23 lung; 94.1% in the experiment with NCI-H226 lung; 45.5% in the experiment with NCI-H322M lung; 102% with HOP-62 NSCLC; -52.3% (active) in the experiment on NCI-H460 lung; -28.2% (active) in the experiment on HOP-92 NSCLC. For the same molecule, the growth in the experiment on NCI-H522 lung was -66.2% (active); in the experiment on A549/ATCC NSCLC it was 0.0933% (active); in the experiment on 786-0 renal, -89.4% (active); in the experiment with COLO 205 colon it was -96.5% (active); in the experiment with DU-145 prostate, 8.97% (active); in the experiment with K-562 leukemia it was 0.733% (active). The growth with MALME-3M melanoma is -88.7% (active); in the experiment on MDA-MB-231 breast, -16.8% (active); in the experiment with RXF 393 renal, -43.7% (active); in the experiment with SF-268 CNS, 21.5%; with SF-295 CNS, -72.5% (active); in the experiment with SF-539 CNS, -60.7% (active). The growth in the experiment on UACC-257 melanoma was -67.2% (active); in the experiment on M14 melanoma, -88.5% (active).
`COc1ccc2c(c1)c(-c1nnc(N)nc1-c1c[nH]c3ccc(F)cc13)cn2C`: the growth in the experiment with NCI-H23 lung is 44.6%; with NCI-H226 lung, 57.8%; in the experiment on NCI-H322M lung, 87%; with HOP-62 NSCLC, 54.7%; in the experiment with NCI-H460 lung, 15.1%; in the experiment with HOP-92 NSCLC, 68.7%. For the same molecule, the growth was 27.2% with NCI-H522 lung; 50.7% with A549/ATCC NSCLC; 46% in the experiment with 786-0 renal; 41.4% with COLO 205 colon; 70.4% with DU-145 prostate; 11.9% in the experiment on K-562 leukemia. Besides, the growth in the experiment on MALME-3M melanoma was 75.7%; with MDA-MB-231 breast, 73.7%; in the experiment on RXF 393 renal it was 47.8%; with SF-268 CNS, 54.2%; in the experiment on SF-295 CNS, 33%; in the experiment with SF-539 CNS, 40.5%. Besides, the growth in the experiment with UACC-257 melanoma is 62.5%; in the experiment with M14 melanoma, 32.8%.
For the molecule `CCCC[n+]1ccc(SCC(=O)n2ccc3ccccc32)c2ccccc21`, the growth in the experiment on NCI-H23 lung was 74.5%; in the experiment on NCI-H226 lung it was 71.1%; in the experiment on NCI-H322M lung, 96.4%; with HOP-62 NSCLC, 103%; with NCI-H460 lung, 97.8%; with HOP-92 NSCLC, 138%. Moreover, the growth in the experiment on NCI-H522 lung is 83.2%; in the experiment on A549/ATCC NSCLC, 87.5%; in the experiment on 786-0 renal it was 106%; in the experiment on COLO 205 colon, 99.8%; with DU-145 prostate, 94.6%; in the experiment with K-562 leukemia it was 66.9%. Further, the growth in the experiment on MALME-3M melanoma was 95.9%; with MDA-MB-231 breast it was 92.4%; with RXF 393 renal, 94.9%; with SF-268 CNS, 101%; with SF-295 CNS, 96.5%; with SF-539 CNS, 103%. Further, the growth is 95.7% in the experiment with UACC-257 melanoma and 98.8% in the experiment with M14 melanoma.
Consider `Nc1nc(=O)n([C@H]2C[C@H](O)[C@@H](CO)O2)cc1C=O`, for which the growth in the experiment with NCI-H23 lung is 112%; in the experiment with NCI-H226 lung, 111%; in the experiment with NCI-H322M lung, 110%; in the experiment on HOP-62 NSCLC, 95.6%; with NCI-H460 lung, 103%; in the experiment on HOP-92 NSCLC, 57.7%. Besides, the growth in the experiment on NCI-H522 lung was 102%; with A549/ATCC NSCLC, 103%; with 786-0 renal, 102%; in the experiment on COLO 205 colon, 14.5%; with DU-145 prostate it was 71.7%; in the experiment on K-562 leukemia it was 97.2%. Also, the growth was 114% in the experiment with MALME-3M melanoma; 85.1% with MDA-MB-231 breast; 103% in the experiment on RXF 393 renal; 110% with SF-268 CNS; 103% in the experiment on SF-295 CNS; 100% in the experiment with SF-539 CNS. Besides, the growth was 115% in the experiment on UACC-257 melanoma and 105% in the experiment on M14 melanoma.
In the case of `COc1ccc(-c2cnc(NC(=O)CCCCCCNC(=O)C(O)(O)C(F)(F)F)s2)cc1`, the growth is -9.04% (active) in the experiment on NCI-H23 lung; 5.81% (active) with NCI-H226 lung; 8.73% (active) in the experiment on NCI-H322M lung; 1.79% (active) in the experiment on HOP-62 NSCLC; 0.915% (active) in the experiment with NCI-H460 lung; -25.4% (active) in the experiment on HOP-92 NSCLC. For the same molecule, the growth with NCI-H522 lung is -41.4% (active); in the experiment with A549/ATCC NSCLC it was -12.5% (active); in the experiment with 786-0 renal, 14.9%; in the experiment with COLO 205 colon it was -70.8% (active); in the experiment with DU-145 prostate, -8.16% (active); in the experiment with K-562 leukemia, 14.4%. The growth in the experiment on MALME-3M melanoma is 11%; with MDA-MB-231 breast, 17%; with RXF 393 renal it was -48% (active); in the experiment on SF-268 CNS, 2% (active); with SF-295 CNS, -44.2% (active); in the experiment on SF-539 CNS it was 12%. For the same molecule, the growth in the experiment with UACC-257 melanoma is 18.3%; with M14 melanoma it was 14.4%.
On to `COC(=O)c1ccc(NC2=C(Cl)C(=O)C(C)=C(C)C2=O)cc1`, for which the growth in the experiment with NCI-H23 lung was 68.5%; with NCI-H226 lung it was 72.9%; with NCI-H322M lung, 99.6%; in the experiment with HOP-62 NSCLC, 66.2%; in the experiment on NCI-H460 lung, 79.3%; in the experiment with HOP-92 NSCLC, 64.9%. Moreover, the growth was 53.1% in the experiment on NCI-H522 lung; 81.5% in the experiment with A549/ATCC NSCLC; 84.9% in the experiment with 786-0 renal; 104% with COLO 205 colon; 85.3% in the experiment with DU-145 prostate; 4.61% (active) with K-562 leukemia. Moreover, the growth in the experiment on MALME-3M melanoma is 85%; in the experiment with MDA-MB-231 breast, 68.9%; with RXF 393 renal, 65.8%; in the experiment on SF-268 CNS, 87.3%; with SF-295 CNS it was 36.6%; in the experiment on SF-539 CNS it was 65.9%. The growth in the experiment with UACC-257 melanoma was 79.5%; in the experiment on M14 melanoma it was 45.8%.
Regarding `CC(=O)Nc1ccccc1-c1nc2ccccc2s1`, the growth in the experiment on NCI-H23 lung is 91.8%; in the experiment with NCI-H226 lung it was 98.9%; in the experiment with NCI-H322M lung it was 101%; in the experiment with HOP-62 NSCLC, 101%; in the experiment with NCI-H460 lung, 101%; in the experiment with HOP-92 NSCLC, 96.6%. Also, the growth in the experiment on NCI-H522 lung is 95.7%; with A549/ATCC NSCLC, 106%; in the experiment on 786-0 renal, 104%; in the experiment with COLO 205 colon it was 113%; with DU-145 prostate, 110%; in the experiment with K-562 leukemia it was 113%. The growth is 106% in the experiment on MALME-3M melanoma; 99.2% in the experiment with MDA-MB-231 breast; 103% in the experiment on RXF 393 renal; 101% in the experiment on SF-268 CNS; 103% in the experiment on SF-295 CNS; 100% in the experiment on SF-539 CNS. Moreover, the growth is 107% in the experiment with UACC-257 melanoma and 103% with M14 melanoma.
